This is a sample that favours compounds with a hit; in the whole collection about 21% have one here.
Pf growth 48h = P. falciparum growth inhibition at 48 hours (one generation) | AID 504832 | P. falciparum luciferase growth in erythrocytes, 48 h | Potency, µM (doses to about 28.7 µM), for inactives: at the highest dose activity change, negative = inhibition, hits mostly inhibitors | hit rate 5.9% among 310,000; note: potency is the fitted concentration of half-maximal effect; % is set by controls: 0 for no effect and ±100 for the full control effect
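Growth was read as firefly luciferase luminescence after a 48 h, 37 C, 5% CO2 exposure of compounds to reporter-bearing P. falciparum cultures (0.1% parasitemia, 2% hematocrit final) in Albumax-supplemented RPMI 1640.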
AMA1 RON2 block = inhibitors of Plasmodium falciparum AMA1-RON2 interaction; AlphaScreen AMA1-biotinylated RON2 peptide binding; Potency, µM (top dose mostly 58.2 µM), for the others: top-dose activity change, negative = inhibition, most hits filed as inhibitors; hit rate 0.2% among 360,000; AID 720542;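 note: potency is the fitted concentration of half-maximal effect; 0% = vehicle wells and -100% = peptide control; nearly all actives have a fitted effect of over 45% in size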
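AMA1 (3D7) with his tag at 25 nM final met compounds first, then biotinylated RON2 peptide at 25 nM; detection used donor plus acceptor beads, 10 µg/mL apiece, read by AlphaScreen after 30 min at room temperature.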
CHX counter = affects cycloheximide protein synthesis inhibition readout, counter-screen | cell reporter, cycloheximide protein synthesis inhibition counterscreen | max response, % | hit rate 12% among 300,000 | AID 2314; in the data active = max response mostly above about 13%, no sharp cut-off; inactive = mostly below about 14%; note: read at 38.3 µM for the half of the compounds with a filed dose; 0% is about no effect
HCV inhibitor = HCV inhibition; hit rate 3.4% among 340,000; Potency, µM (series often up to 41.8 µM), for inactives: top-dose activity change, negative = inhibition, hits mostly inhibitors; Huh7.5.1 HCVcc-Cre infection, luciferase reporter, 44 h; note: potency is the fitted concentration of half-maximal effect; % is set by controls: 0 for no effect and ±100 for the full control effect
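Cells seeded at 1,000/well and cultured 4 h, then compounds added followed by HCVcc-Cre virus (~0.5 moi). After 44 h further culture, luciferase substrate was added, plates held 15 min at room temperature, and luminescence read for 15 sec.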
Shiga inhibitor = Shiga toxin inhibition. AID 2315. inhibition, % at 38.7 µM. Vero cells, Shiga toxin protein synthesis inhibition reporter. hit rate 9.2% among 290,000; in the data active = inhibition mostly above about 28%, no sharp cut-off; inactive = mostly below about 43%; note: 0% is about no effect
Pf growth 96h = P. falciparum growth inhibition at 96 hour, primary screen for plastid delayed-death inhibitors. Potency, µM (doses to about 28.7 µM), inactives show at the top dose activity change, negative = inhibition, most hits filed as inhibitors. P. falciparum luciferase reporter growth, 96 h. hit rate 6.9% among 320,000. AID 504834; note: potency is the fitted concentration of half-maximal effect; % is set by controls: 0 for no effect and ±100 for the full control effect
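Plates of compound plus infected erythrocytes (2% hematocrit, 0.05% parasitemia final) incubate 96 hours, 37 C, 5% CO2. Detection reagent added; reduced luminescence from the parasites' luciferase reporter flags inhibition.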
An asterisk follows results filed as active; [ ] = another dose, or the depositor's remark. Unless noted, calls come from the whole dose curve; as a rule, active = well fitted curve in the direction sought with a large enough effect; inconclusive = small, poorly fitted or top-dose-only effect, or another doubt; inactive = no such curve, though single readings can be large; an effect the other way counts as inactive or inconclusive.

Screening CCCCn1c(NC(=O)c2ccccc2)c(C#N)c2nc3ccccc3nc21 returned Pf growth 48h 5.86µM*, AMA1 RON2 block 15.7%, CHX counter -5.3, HCV inhibitor inconclusive and Shiga inhibitor -10.5.
`O=C(c1ccc(S(=O)(=O)NCC2CCCO2)cc1)N1CCN(c2cccc(Cl)c2)CC1` (stereo not given) gave Pf growth 48h -16.9%[5.75 µM], AMA1 RON2 block -1.1%, CHX counter -2.4, HCV inhibitor 11.2µM*, Shiga inhibitor 13.2 and Pf growth 96h 4.3%.
`C[C@H](NC(=O)c1nc[nH]c1C(=O)NCc1ccc(CNC(=O)OC(C)(C)C)cc1)c1ccccc1` gave Pf growth 48h 10.4µM*, AMA1 RON2 block 119.7%, HCV inhibitor 7.08µM* and Pf growth 96h inconclusive.
`CCCCn1c(O)c(/C(CC)=N/N2CCCCC2c2cccnc2)c(=O)[nH]c1=S` (stereo not given) gave Pf growth 48h 9.28µM*, AMA1 RON2 block 42.2%, CHX counter -7.3, HCV inhibitor -28.4%, Shiga inhibitor -1.2 and Pf growth 96h 2.94µM*.
`CCOC(=O)c1ccc(NCc2nc3ccccc3n2C)cc1` gave Pf growth 48h 29.4%, AMA1 RON2 block -3.4%, CHX counter 32.5*, HCV inhibitor 6.9%, Shiga inhibitor 42.7 and Pf growth 96h 18.3%.
For N#C/C(=C/c1ccc(N2CCCC2)c([N+](=O)[O-])c1)c1nc2ccccc2[nH]1 the results were Pf growth 48h inconclusive, AMA1 RON2 block 4.1%, CHX counter 41.6*, HCV inhibitor -27.9%, Shiga inhibitor 65.1* and Pf growth 96h 48.6%.
`Cc1cc2ncn(/N=C/c3ccc([N+](=O)[O-])o3)c2cc1C` gave Pf growth 48h inconclusive, AMA1 RON2 block 0.0%, CHX counter -3.0, HCV inhibitor 11.2µM*, Shiga inhibitor 17.0 and Pf growth 96h 4.65µM*.
For COc1ccc(O)c(/C=N/NC(=O)c2ccc(N3CCCC3=O)cc2)c1 the results were Pf growth 48h inconclusive, AMA1 RON2 block 12.0%, CHX counter -6.5, HCV inhibitor 11.2µM*, Shiga inhibitor -3.9 and Pf growth 96h 46.5%.
Screening COc1ccc(-c2n[nH]c(C)c2-c2ccc(Cl)cc2)c(O)c1OC returned Pf growth 48h inconclusive, AMA1 RON2 block 6.8%, CHX counter -4.4, HCV inhibitor 14.1µM*, Shiga inhibitor -18.1 and Pf growth 96h inconclusive.
`Nc1ccccc1C(=O)OCc1ccc([N+](=O)[O-])cc1` gave Pf growth 48h 56.8%, AMA1 RON2 block 5.3%, CHX counter 33.2*, HCV inhibitor inconclusive, Shiga inhibitor 76.5* and Pf growth 96h 24.3%.
`COc1ccccc1/C=N/NC(=O)c1csc(C)c1C` gave Pf growth 48h 54.7%, AMA1 RON2 block 0.9%, CHX counter 15.4*, HCV inhibitor -16.9%, Shiga inhibitor 39.4* and Pf growth 96h 32.5%.
For Cc1ccc(C)c(S(=O)(=O)N2CCN(C(=O)c3ccnn3C)CC2)c1 the results were Pf growth 48h inconclusive, AMA1 RON2 block -1.4%, CHX counter -2.2, HCV inhibitor -27.4%, Shiga inhibitor 2.0 and Pf growth 96h 41.2%.
For CCCCC12CN3CCN(CC(C3)/C1=N\NC(=O)c1ccccc1N)C2 the results were Pf growth 48h 24.9%, AMA1 RON2 block 0.0%, CHX counter 46.1*, HCV inhibitor -4.4%, Shiga inhibitor 82.9* and Pf growth 96h 8.9%.
For COc1ccc(C(=O)CN2C3=NCCCN3c3ccccc32)cc1OC the results were Pf growth 48h 5.0%, AMA1 RON2 block -3.0%, CHX counter -3.1, HCV inhibitor inconclusive, Shiga inhibitor -11.9 and Pf growth 96h -23.7%.
Screening O=C(O)C(CCc1ccccc1)(Cc1ccccc1)C(=O)O returned AMA1 RON2 block -6.4% and HCV inhibitor 13.0%.
COc1ccc(NC(=O)CCN2CCCCC2)cc1 was read as Pf growth 48h 1.6%, AMA1 RON2 block -4.3%, CHX counter -2.1, HCV inhibitor -2.6%, Shiga inhibitor -4.9 and Pf growth 96h 13.1µM*.
For Cc1nn2c(-c3ccccc3)nnc2c2ccccc12 the results were Pf growth 48h 19.1%, AMA1 RON2 block 1.5%, CHX counter 11.3*, HCV inhibitor 3.9%, Shiga inhibitor 40.7 and Pf growth 96h inconclusive.
C#CCOCCOCCOCCNc1nc(N2CCN(C(=O)[C@H](CCCCN)n3cc(CN)nn3)CC2)nc(N2CCN(C(=O)[C@H](CCC(=O)O)n3cc([C@@H](N)CCSC)nn3)CC2)n1 was read as AMA1 RON2 block 6.8% and HCV inhibitor 30.5%.
Screening Cc1cc2c3c([nH]c2cc1S(=O)(=O)NCCCOC(C)C)CC(C)(C)CC3=O returned Pf growth 48h inconclusive, AMA1 RON2 block -1.9%, CHX counter -1.3, HCV inhibitor inconclusive, Shiga inhibitor -8.0 and Pf growth 96h -6.0%.
O=c1c2sc3nc(N4CCOCC4)c4c(c3c2ncn1C(c1ccccc1)c1ccccc1)CCCC4 was read as AMA1 RON2 block -4.5% and HCV inhibitor 2.0%.
For CC(C)c1ccc(NC(=O)NN2CCOCC2)cc1 the results were Pf growth 48h inactive, AMA1 RON2 block 1.9%, CHX counter 42.6*, HCV inhibitor 13.7%, Shiga inhibitor 138.2* and Pf growth 96h 49.6%.
c1ccc(-c2n[nH]c3ccccc23)cc1 was read as Pf growth 48h 27.7%, AMA1 RON2 block 11.0%, CHX counter 14.8, HCV inhibitor inconclusive, Shiga inhibitor -38.8 and Pf growth 96h inconclusive.
Screening O=c1c2c3c(sc2nc2sc(C4CC4)nn12)CCCC3 returned Pf growth 48h 65.1%, AMA1 RON2 block -1.9%, CHX counter 33.2*, HCV inhibitor 5.9%, Shiga inhibitor 53.6 and Pf growth 96h 44.9%.
Screening Cn1nc(C(=O)OCC(=O)NCc2ccc(Cl)cc2Cl)c2ccccc2c1=O returned AMA1 RON2 block -0.4%.
Screening CC(C)c1ccc(OC(=O)NCCO)cc1 returned Pf growth 48h 24.8%, AMA1 RON2 block 5.7%, CHX counter 14.7*, HCV inhibitor 10.1% and Shiga inhibitor 44.1*.
`COc1cccc(CNc2ccc(F)c(Cl)c2)c1OC` gave AMA1 RON2 block -8.1%, CHX counter 2.4, HCV inhibitor 0.1%, Shiga inhibitor -9.6 and Pf growth 96h 10.4µM*.
`CC(C)Oc1ccc(CNC(=S)Nc2ccccc2)cc1Cl` gave Pf growth 48h -4.1%, AMA1 RON2 block 9.5%, CHX counter 7.5, HCV inhibitor -2.0% and Pf growth 96h inconclusive.
Screening COC(=O)C1=C(NC(=O)c2cccs2)CCS1 returned Pf growth 48h inconclusive, CHX counter -6.4, Shiga inhibitor -6.5 and Pf growth 96h 9.28µM*.
Nc1cccc2c(=O)c3ccccc3[nH]c12 was read as Pf growth 48h 1.85µM*, AMA1 RON2 block 18.5%, CHX counter 7.4, HCV inhibitor inconclusive, Shiga inhibitor -2.1 and Pf growth 96h 1.85µM*.
